An excerpt weighted towards active compounds, which were near 19% of everything screened.
HT1080-NT tox = kills 2HG-producing HT-1080-NT fibrosarcoma cells. 360,000 tested, 1.6% active. HT-1080-NT fibrosarcoma viability, CellTiter-Glo ATP luminescence, 48 h. Potency, µM (top dose mostly 46.1 µM), hits mostly cytotoxic;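 note: NT is the 2HG producing partner of a matched IDH1 knockdown line; nearly all actives have a fitted effect of over 55% in size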
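Viability of the 2HG-overproducing fibrosarcoma line after 48 hours of compound exposure at 37 degrees C was determined by luminescence with CellTiter-Glo, and concentration-effect curves were then fitted and categorized.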
IL1B secr inh = blocks inflammasome-driven IL-1 beta release; THP-1 LPS/ATP IL-1B secretion, AlphaLISA, 16 h; active compounds read low; activity change, % at 57.5 µM; 360,000 tested, 4.7% active; AID 743279; in the data active = activity change below about -50%; inconclusive = mostly about -30% to -49%
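Secreted IL-1B measured by AlphaLISA bead assay after 16 h compound exposure of THP-1 cells; compounds (final up to 57.5 uM) added 1 h before LPS (250 ng/mL) and ATP (1.25 mM) stimulation; lower signal means less secretion.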
DT40 TDP1 CPT = growth inhibition of DT40 Tdp1-/-;hTDP1 cells with camptothecin (screen for TDP1 inhibitors) | chicken DT40 Tdp1-/-;hTDP1 cells + 20 nM CPT, ATP luminescence, 48 h | Potency, µM (highest dose often 46.2 µM), hits mostly inhibitors | 420,000 tested, 12% active; note: nearly all actives have a fitted effect of over 55% in size
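Chicken DT40 Tdp1-/- cells stably complemented with human TDP1 were seeded at 400 cells/well in medium containing 20 nM camptothecin, exposed to pin-transferred compounds, and grown at 37 °C for at least 48 hr. Viability was read as ATP luminescence.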
HT1080 IDH1KD tx = kills HT-1080 cells with IDH1 knockdown | HT-1080 IDH1 knockdown viability, ATP luminescence, 48 h | Potency, µM (highest dose often 46.1 µM), actives largely listed as cytotoxic | 360,000 tested, 2% active | AID 686971
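Assay cells: HT-1080 with IDH1 knockdown, 750 per well, RPMI/5% FBS. Exposure: 48 h at 37 °C following 2 h pre-incubation. Read: CellTiter-Glo luminescence; fitted concentration-response, curve class assigned.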
DT40 TDP1 no CPT = qHTS for Inhibitors of human tyrosyl-DNA phosphodiesterase 1 (TDP1): qHTS in cells in absence of CPT; Potency, µM (highest dose often 46.2 µM), usual class: inhibitors; DT40 Tdp1-/- hTDP1 cells, no CPT, ATP luminescence, 48 h; 420,000 tested, 15% active; note: nearly all actives have a fitted effect of over 55% in size
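Growth kinetics read by CellTiter-Glo luminescence after ≥48 hr at 37 °C. Cells: DT40 Tdp1-/- stably carrying human TDP1, 400 per well, compound exposure in the absence of CPT (DMSO vehicle).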
Hits are given with their value; - = inactive; ? = inconclusive; . = not tested or not shown; [ ] = remark or other dose. Unless noted, calls come from the whole dose curve; as a rule, active = well fitted curve in the direction sought with a large enough effect; inconclusive = small, poorly fitted or top-dose-only effect, or another doubt; inactive = no such curve, though single readings can be large; an effect the other way counts as inactive or inconclusive.

SMILES	HT1080-NT tox	IL1B secr inh	DT40 TDP1 CPT	HT1080 IDH1KD tx	DT40 TDP1 no CPT
Cc1cc(=O)c2c(C)ccc(C)c2[nH]1	-	-	?	-	9.2µM
Cc1ccc(F)cc1NC(=O)COC(=O)C1CCN(c2ccc(C(F)(F)F)cn2)CC1	-	-	-	-	-
COc1ccccc1CNC(=O)CCc1c(C)nc2cc(-c3ccc(Cl)cc3)nn2c1C	.	.	-	.	-
COc1ccc(CCNc2nc(N3CCCCC3)nc(N3CCCCC3)n2)cc1OC	?	-	?	?	23.1µM
CCc1nc(SCC(=O)Nc2nc3c(s2)CCCC3)c2ccccc2n1	-	-86	18µM	-	13µM
Cc1cc(C)n(Cc2ccc(NC(=O)c3nn(C)cc3[N+](=O)[O-])cc2)n1	10µM	-63	-	6.3µM	-
O=C(NCc1ccccc1)C(=O)Nc1nccs1	-	-	-	-	-
CCOC(=O)[C@]12CCCC=C1N(Cc1cccc3ccccc13)C(=O)[C@H](CC(=O)N1CCCCC1)C2	-	-	18µM	-	26µM
O=C(NCCNc1ccc(Cl)cc1[N+](=O)[O-])c1cccnc1	-	-	-	?	?
Cc1ccc(Cl)cc1NC(=O)CN1CCN(S(=O)(=O)N2CCC(C)CC2)CC1	-	-	?	-	?
COc1cc(C(=O)N2CCN(c3ccc([N+](=O)[O-])cc3)CC2)ccc1OCc1c(C)noc1C	-	-	?	-	16µM
Nc1nc2ccc(Cl)cc2[nH]1	-	-	-	-	?
Cc1ccccc1Nc1nn2c(=O)c3ccc(C(=O)NCc4ccccc4)cc3nc2s1	.	.	16µM	.	16µM
CC(C)(C)NC(=O)N1CCN(c2nc3ccc(Cl)cc3s2)CC1	-	-	23.1µM	?	18.4µM
Cc1ccc(CC(=O)NC2CCN(Cc3ccccc3)CC2)cc1	-	-	-	-	-
O=C(NNC(=O)c1cc(OCC(F)(F)F)ccc1OCC(F)(F)F)c1ccc(Cl)c(Cl)c1	-	-	23µM	-	?
COc1ccc(NC(=O)c2sc(=O)n(Cc3ccccc3C#N)c2C)cc1OC	-	-	?	-	?
Cc1cc(C)n(Cc2cccc(C(=O)N/N=C/c3cccnc3)c2)n1	-	-	-	-	-
Cc1ccc2nc(C3CCCCC3)c(Cc3ccccc3C(F)(F)F)n2c1	?	-	-	?	16µM
CCCn1c(N)c(Sc2ccccc2[N+](=O)[O-])c(=O)n(CCC)c1=O	-	-	-	-	?
O=C(NCc1cccs1)C(=O)NCC1OCCCN1S(=O)(=O)c1ccccc1 (centres undefined)	-	-	-	-	?
O=C(NCc1ccccn1)c1ccc(CNS(=O)(=O)c2ccc(F)cc2)cc1	-	-	-	-	-
Cc1ccc(SCc2cn3c(C)csc3n2)cc1	35.5µM	-	-	?	-
CC(=O)c1ccc(NC(=O)CSc2n[nH]c(-c3cccnc3)n2)cc1	-	-	-	-	-
Cc1nc2ccc(C(=O)NCCc3c[nH]c4ccccc34)cn2c1N(C)C(=O)CCc1ccccc1	-	-	23µM	-	23µM
SMILES	HT1080-NT tox	IL1B secr inh	DT40 TDP1 CPT	HT1080 IDH1KD tx	DT40 TDP1 no CPT
CCOc1ccccc1C(=O)N1CCC(c2nc3ccccc3o2)CC1	.	.	?	.	21µM
CCOc1c2ccc(C(=O)NCc3ccc(C)cc3)cc2nn1CC	-	-	-	-	-
O=C(O)Cc1ccc(NC(=O)Nc2ccc3c(c2)OCO3)cc1	-	-	-	-	-
O=C(C[N+]1(CCO)CCOCC1)c1ccc(F)c2ccccc12	.	.	-	.	?
O=C(NCc1cccnc1)/C(=C/c1ccc(-c2ccc(Cl)cc2)o1)S(=O)(=O)c1ccccc1	6.3µM	-106	5.2µM	5.6µM	7.3µM
O=C(NCc1ccccc1)C(c1ccccc1)n1c(-c2ccccn2)nc2ccccc21 (centres undefined)	-	-	-	?	-
Cc1ccccc1OCCn1cc(C(=O)c2ccco2)c2ccccc21	.	.	?	.	23.1µM
CC(C)C[C@@H]1Cc2[nH]c(=S)[nH]c(=O)c2[C@H](CCc2ccccc2)O1	-	-	?	-	?
C/C(=N\NC(=S)NCc1ccccc1)c1ccc(C)o1	-	-	?	-	5.2µM
